BLM helicase inh – blocks DNA unwinding by human BLM helicase; recombinant BLM DNA unwinding, fluorescence dequenching; Potency, µM (top dose mostly 56.1 µM), for the others: top-dose activity change, negative = inhibition, actives largely listed as inhibitors; 350,000 compounds, 0.2% hits;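 also: plate controls were vehicle for no effect and no enzyme for full effect; nearly all actives have a fitted effect of over 35% in size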
APEX1 inh – blocks human APE1 abasic DNA cleavage; P27695; recombinant APE1, TAMRA/BHQ-2 abasic DNA cleavage fluorescence; Potency, µM (highest dose often 65.8 µM), for inactives: at the top dose activity change, negative = inhibition, actives largely listed as inhibitors; 350,000 compounds, 0.35% hits; AID 2517;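 also: plate controls were vehicle for no effect and reference inhibitor for full effect; nearly all actives have a fitted effect of over 55% in size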
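Enzyme (0.75 nM final) and test compound are incubated 15 min at room temperature before adding 50 nM quenched THF abasic-site duplex. Cleavage dequenches TAMRA, followed at 525/598 nm over three reads one minute apart.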
RECQ1 helicase – blocks DNA unwinding by human RECQ1; P46063; RECQ1 DNA unwinding, red fluorescence kinetic read; Potency, µM (highest dose often 57.3 µM), without a hit: at the highest dose activity, negative = inhibition, usual class: inhibitors; 240,000 compounds, 0.54% hits;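 also: plate controls were vehicle for no effect and no enzyme for full effect; nearly all actives have a fitted effect of over 30% in size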
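RECQ1T1 50 nM; forked duplex (20 bp + 30-nt ss tails) 200 nM, ATP 2 mM final; pH 8.0, 2 mM MgCl2, 2.5 ug/ml poly(dI-dC); 15 min compound preincubation; discontinuous kinetic read over 2 h at RT.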
TDP1 block – blocks human tyrosyl-DNA phosphodiesterase 1; recombinant TDP1, AlphaScreen DNA substrate cleavage; 350,000 compounds, 0.28% hits; Q9NUW8; Potency, µM (doses to about 130 µM), without a hit: top-dose activity change, negative = inhibition, actives largely listed as inhibitors; AID 485290; also: nearly all actives have a fitted effect of over 40% in size
Target sequence (Q9NUW8 whole entry, looked up): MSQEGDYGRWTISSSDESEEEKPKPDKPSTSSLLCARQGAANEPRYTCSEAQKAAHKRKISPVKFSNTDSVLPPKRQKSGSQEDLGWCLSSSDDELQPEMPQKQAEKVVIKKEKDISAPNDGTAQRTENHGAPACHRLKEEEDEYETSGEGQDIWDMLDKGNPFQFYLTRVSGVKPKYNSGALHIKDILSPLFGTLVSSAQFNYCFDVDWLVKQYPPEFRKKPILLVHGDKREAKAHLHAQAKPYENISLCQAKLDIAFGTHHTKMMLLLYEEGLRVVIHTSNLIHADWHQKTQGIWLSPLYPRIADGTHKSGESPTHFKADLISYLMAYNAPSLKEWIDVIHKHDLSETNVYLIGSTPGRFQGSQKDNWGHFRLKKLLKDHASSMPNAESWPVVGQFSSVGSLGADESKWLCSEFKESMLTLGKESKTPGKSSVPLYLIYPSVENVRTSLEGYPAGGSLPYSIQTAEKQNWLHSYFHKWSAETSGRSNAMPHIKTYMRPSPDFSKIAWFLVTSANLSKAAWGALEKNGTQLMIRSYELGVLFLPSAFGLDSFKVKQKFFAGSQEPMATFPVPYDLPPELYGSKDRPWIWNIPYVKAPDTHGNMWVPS
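Here, a 5' biotin and 3' phosphotyrosine-FITC DNA oligonucleotide reports Tdp1 activity: intact substrate bridges AlphaScreen beads, while cleavage leaves a 3' phosphate and drops signal. All incubations at room temperature.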
KAT2A inh – inhibitors of human GCN5L2 histone acetyltransferase. GCN5L2 HAT assay, ThioGlo1 CoA-SH fluorescence. AID 504327. 390,000 compounds, 0.21% hits. Potency, µM (top dose mostly 58.9 µM), for the others: at the highest dose activity change, negative = inhibition, usual class: inhibitors. Q92830
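GCN5L2 (20nM final) in 50mM HEPES, 0.1mM EDTA pH 7.5, 0.01% Tween-20 was preincubated 15 min at room temperature with compound, then given ThioGlo1 (50uM), H3(1-25) peptide (75uM) and acetyl-CoA (70uM); CoA-thiol fluorescence (Ex340/Em540) was read at 0 and 20 min.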
The depositor's hits bear a star; i = inactive; ? = inconclusive; nt = no result shown; ! = a repeat was not active; [ ] = remark or other dose. A selection: hits, their analogues and other compounds. The true share with any hit is near 0.87%. Calls follow the shape of the dose curve; as a rule, active = well fitted curve in the direction sought with a large enough effect; inconclusive = small, poorly fitted or top-dose-only effect, or another doubt; inactive = no such curve, though single readings can be large; an effect the other way counts as inactive or inconclusive. Unless noted, % is scaled to controls: 0 for no effect and ±100 for the full control effect; potency is read from the fitted curve at half-maximal effect.

SMILES | BLM helicase inh | APEX1 inh | RECQ1 helicase | TDP1 block | KAT2A inh
O=C(Nc1ccc2nsnc2c1)N1CCCCC1 | -6% | ? | 3% | 0% | -8%
Cc1ccc(C)c(NC(=O)CN(C)C(=O)c2cccc(-n3cccc3)c2)c1 | nt | 3µM* | nt | 3%[0.505 µM] | -17%
Cc1cc(N2C(=O)C=CC2=O)c([N+](=O)[O-])cc1C | -2% | -2% | -1% | 6% | 20µM*
CCCCCCCCCCC/C=C\C(C)(C)/C=C\CCCC(=O)O | -3% | -2% | 1% | 9%[56.1 µM] | 7.9µM*
Cc1ccc(S(=O)(=O)N2CCCCC2)cc1C(=O)Nc1cccnc1 | -19% | 3% | ? | 20µM* | -5%
O=C(CSc1nc(-c2ccco2)nc2cc(=O)[nH]n12)Nc1ccc(F)cc1 | 2% | nt | nt | 0% | -13%
Cc1ccc(/C=N/NC(=O)c2cc3c(ccc4ccccc43)o2)o1 | -2% | 16% | nt | 2% | -22%
CCCCOCc1cc(CN2CCN(c3cccc(Cl)c3)CC2)c(O)c2ncccc12 | -4% | nt | nt | 10% | 20µM*
Cc1cc(C(=O)O)ccc1[C@H](N)C(=O)O | -2% | 40µM*! | 3% | -7% | -2%
CCOC(=O)c1sc2nc3c(SCC(=O)O)cc(C(=O)c4ccccc4O)cn3c(=O)c2c1C | -16% | ? | -12% | 3% | -10%
Cn1c2cc(S(C)(=O)=O)sc2c2cnn(Cc3ccccc3F)c(=O)c21 | nt | nt | nt | 1% | nt
S=c1[nH]c2ccccc2s1 | 2% | 0% | -1% | 9% | 20µM*
CC1=CC(=O)c2c(O)ccc(O)c2C1=O | 18µM* | 2µM* | 3.5µM* | -3% | 13µM*
NS(=O)(=O)c1ccc(-c2ccc(/C=C3\SC(=S)N(C4CCS(=O)(=O)C4)C3=O)o2)cc1 (configuration not stated) | 0% | -3% | -1% | 8% | -18%
CCOC(=O)c1nn(-c2ccc(C)cc2)c(=O)cc1OCC(=O)Nc1ccc(OC)cc1 | nt | -3% | nt | 45µM* | -15%
COC1C(O)COC1/C=C/c1ccccc1 (configuration not stated) | -1%[12.4 µM] | ? | i[11.5 µM] | 5%[21 µM] | nt
Cc1oc(-c2ccc(Cl)cc2)cc1-c1nn2c(-c3ccco3)nnc2s1 | -22% | ? | 32µM* | ? | -14%
CC[C@H]1C(c2ccc(F)cc2)=NN(c2ccccc2)[C@@H]1CO | -14%[75.6 µM] | 19% | -6%[81.1 µM] | -16%[56.1 µM] | 40µM*!
CN(C)c1ccc(O)c2c1C[C@H]1C[C@H]3[C@H](N(C)C)C(=O)C(C(N)=O)=C(O)[C@@]3(O)C(=O)C1=C2O | nt | 13µM*! | nt | nt | nt
CN(C)c1ccc(O)c2c1CC1CC3[C@@H](N(C)C)C(=O)C(C(N)=O)=C(O)[C@]3(O)C(=O)C1=C2O (some centres not stated) | -7% | 14µM* | ? | nt | ?
COc1ccc(-c2cc3ccc(O)c(CN4CCCC4)c3oc2=O)cc1 | 4% | nt | nt | 3% | ?
O=c1oc2c(CN3CCCC3)c(O)ccc2cc1-c1ccccc1 | -3% | nt | nt | -3% | 18µM*
Cc1ccc(NC(=O)C(c2ccc(Cl)cc2)N2CCCCC2)cc1 (configuration not stated) | -12% | 13% | i | 4% | 2.2µM*
Cc1ccc(C(=O)COC(=O)C2C3C=CC(C3)C2C(=O)OCC(=O)c2ccc(C)c(C)c2)cc1C (configuration not stated) | -5% | -5% | i | 4% | 0.79µM*
Cc1ccc(Nc2c(-c3ccccc3O)nc3cc(C)ccn23)cc1 | -8% | nt | nt | 10% | 25µM*
SMILES | BLM helicase inh | APEX1 inh | RECQ1 helicase | TDP1 block | KAT2A inh
O=C(/C=C/c1ccccc1)/C=C/c1ccccc1 | -13% | 10% | 14µM* | nt | -11%
CCc1cc(=O)oc2cc(C)c(CN3CCCC(C)C3)c(O)c12 (configuration not stated) | ? | 14µM* | 7.1µM* | nt | 32µM*
O=C(N=Nc1c(O)[nH]c2ccc([N+](=O)[O-])cc12)c1cc(-c2ccccc2Cl)nc2ccccc12 | 4µM* | 5% | 3% | 5% | -16%
COc1cc(NC(=O)c2cc([N+](=O)[O-])ccc2NC(=O)CNCc2ccccn2)cc(OC)c1 | -1% | 0% | nt | 56µM* | -13%
O=C(O)C1CC=CCC1C(=O)N1CCc2ccccc21 (configuration not stated) | 6% | ? | -5% | 22µM* | -2%
OC[C@@H]1[C@@H](c2ccc(F)cc2)C(c2ccccc2)=NN1c1ccccc1 | -14%[75.6 µM] | ? | -19%[81.1 µM] | -20%[56.1 µM] | -14%
S=c1[nH]nc(Nc2ccccc2Cl)s1 | -5% | -7% | 2% | 8% | 25µM*
Cc1ccc(N2NC(=O)/C(=C/c3ccc(-c4ccc(Cl)c(C(=O)O)c4)o3)C2=O)cc1 | -3% | 1% | -3% | 8% | -2%
CNS(=O)(=O)c1cccc(C(=O)NCC2(N3CCCCC3)CCCCC2)c1 | -2% | -19% | nt | 50µM* | -2%
CCCNC(=O)Cn1c(=O)c2cccn2c2cccnc21 | 4% | nt | nt | 5% | -1%
COc1ccccc1C(=O)Nc1ncc2c(n1)CC(c1ccco1)CC2=O (configuration not stated) | -20% | 18µM* | ? | nt | -13%
Cc1ccc(NC(=O)CN(C)C(=O)c2cc3c(s2)CCCCC3)cc1 | nt | 24% | nt | 0% | -6%
O=C1c2ccccc2C(=O)N1c1cccc2ccncc12 | nt | nt | nt | 2% | nt
Cc1nc2ccccn2c(=O)c1NC(=O)c1ccc(F)c(F)c1 | 0% | nt | nt | 5% | -7%
COc1c(O)cc(O)cc1O | -10% | 16µM* | 4% | 20µM* | 1%
CCCCCCCCCCCCCCCC(=O)N[C@@H](COP(=O)(O)O)C(=O)O | -20% | -2% | ? | 4% | 1.6µM*
CN=c1scc(-c2cccs2)n1/N=C/c1ccc(O)c(O)c1O | -18% | 6.3µM* | 6.3µM* | 8% | 0%
CC(C)(C)OC(=O)NCc1nnc(-c2cc3ccccc3[nH]2)s1 | nt | nt | nt | 0% | nt
COc1ccc(C2Nc3ccccc3C(=O)N2Cc2ccccc2)cc1OCc1ccc(NC(C)=O)cc1 (configuration not stated) | nt | nt | nt | 3% | nt
COc1cccc(C2CN(c3ccc(F)cc3F)N=C2c2cccs2)c1OC (configuration not stated) | -5% | -7% | -7% | ? | -12%
COc1ccc(-c2[nH]n(-c3ccc([N+](=O)[O-])cc3)c(=O)c2C=NCc2ccncc2)cc1 | 7.9µM* | 5% | -11% | 5% | -8%
